29 molecules from PubChem BioAssay (NCI) can be followed below.

This is part of a sample that, as a whole, favours compounds with a hit. Of some 83,000 tested, about 20% had one in any assay.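 In brief: 96-well plates, 48 h treatment, single concentration, percent growth endpoint.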 Active and inactive are the calls of the source. Rule for the calls: active = growth percent below 10; inactive = the rest.

One assay has as its system 786-0 renal. Kind of assay: NCI-60 one-dose screen, 48 h (100 = growth as untreated, 0 = no growth, -100 = all killed). As to conditions: 10 µM.
For `COc1ccc(C2c3sc4ccc(C)cc4c3Oc3nc(N)nc(N)c32)cc1` (stereo not drawn), the growth was 102% (inactive).
On the same count and under the same terms, the result for `Cc1cc(N=C2NC(=O)S/C2=C\c2ccc(F)cc2)n[nH]1` reads 10.3% (inactive).
In the case of `Cn1cc(-c2nnc(N)nc2-c2c[nH]c3ccccc23)c2cc(Br)cnc21`, the growth is 40.1% (inactive).
`O=C(CC(=O)Nc1ccc(Oc2ncnc3scc(Nc4n[nH]c(=S)s4)c23)cc1)Nc1ccc(Cl)cc1`: the growth is 101% (inactive).
Still for that read-out and setting: the result for `O=C1NC2C=CC=CC2/C1=C1/SC(=S)N(C2CC(=O)N(c3ccc(Br)cc3)C2=O)C1=O` (stereo not drawn) reads 97.5% (inactive); that for `CC1(C)CC(=O)C2=C(C1)N(Cc1ccc(C(=O)O)cc1)C1=C(C(=O)CC(C)(C)C1)C2c1ccc(Cl)cc1`, 95.5% (inactive).
Regarding `Cc1ccc2c(c1)C(=O)/C(=C/c1ccc([N+](=O)[O-])cc1)S2`, the growth is 101% (inactive).
Still for that read-out and setting: for `O=C(Nc1ccc(OCc2ccc(Cl)cc2)cc1)Nc1ccc(Cl)c(C(F)(F)F)c1` the value was 17.2% (inactive); for `Cn1cc(-c2nc(N)nnc2-c2c[nH]c3ccccc23)c2cc(Br)cnc21`, 28.4% (inactive); for `O=C(CSc1nc2ccccc2c(=O)n1-c1ccc(Cl)cc1)Nc1ccc(-c2nc3ccccc3[nH]2)cc1`, -76.9% (active).
Still for that read-out and setting: for `Cc1ccc2c(c1)C(=O)/C(=C/c1c[nH]c3ccccc13)S2` the value was 63.9% (inactive); for `COc1cccc(O)c1/C=C1\SCc2cc3c(OC)cccc3[o+]c21`, 105% (inactive).
The same measure, in the same setting: the result for `COc1cc(C2CC(c3ccc(Oc4ccc(Cl)cc4)cc3)=NN2c2nc(-c3ccc(Cl)cc3)c(C#N)c(N3CCOCC3)n2)cc(OC)c1OC` (stereo not drawn) reads 98.8% (inactive); that for `O=C(Nc1ccc(OCC(=O)c2ccc(Cl)cc2)cc1)Nc1ccc(Cl)c(C(F)(F)F)c1`, 26% (inactive).
For the molecule `Cc1ccc2sc3c(c2c1)Oc1nc[nH]c(=O)c1C3c1cccc(F)c1` (stereo not drawn), the growth is 102% (inactive).
The same measure, in the same setting: the result for `Cc1cc(N=C2NC(=O)/C(=C/c3cc(C(C)(C)C)c(O)c(C(C)(C)C)c3)S2)n[nH]1` reads 12% (inactive).
The same measure, in the same setting: the result for `COc1ccc(C2c3sc4ccc(C)cc4c3Oc3nc[nH]c(=O)c32)cc1` (stereo not drawn) reads 103% (inactive).
On to `COc1cccc(C(=O)CSc2nc(-c3ccc(OCc4ccccc4)c(OC)c3)c(C#N)c(=O)[nH]2)c1`, for which the growth was 85.7% (inactive).
Take `Cc1ccc(COc2ccc(NC(=O)Nc3ccc(Cl)c(C(F)(F)F)c3)cc2)cc1`: the growth is 89.4% (inactive).
In the case of `CC(C)(C)c1cc(/C=C2\S/C(=N/c3ncn[nH]3)NC2=O)cc(C(C)(C)C)c1O`, the growth is 24.5% (inactive).
Regarding `Cn1cc(/C=C(/SS/C(=C/c2cn(C)c3cccc(C(=O)O)c23)C(=O)O)C(=O)O)c2c(C(=O)O)cccc21`, the growth is 104% (inactive).
Take `COc1ccc(C(=O)COc2ccc(NC(=O)Nc3ccccc3)cc2)cc1`: the growth was 94% (inactive).
For `CCn1c(SCC(=O)Nc2ccc(-c3nc4ccccc4[nH]3)cc2)nc2ccccc2c1=O`, the growth was -89.1% (active).
`O=C(Nc1ccc(OCc2ccc(F)cc2)cc1)Nc1ccc(Cl)c(C(F)(F)F)c1`: the growth was 13.5% (inactive).
Still for that read-out and setting: the result for `O=C(CC(=O)Nc1ccc(Oc2ncnc3scc(Nc4n[nH]c(=S)s4)c23)cc1)Nc1ccc(Br)cc1` reads 109% (inactive); that for `COc1ccc(C(=O)COc2ccc(NC(=O)Nc3ccc(Cl)c(C(F)(F)F)c3)cc2)cc1`, 25.2% (inactive).
Still for that read-out and setting: for `O=C(Nc1ccc(Oc2ncnc3scc(Nc4n[nH]c(=S)s4)c23)cc1)C1(C(=O)Nc2cccc(C(F)(F)F)c2)CC1` the value was 107% (inactive); for `O=C1NC(=S)S/C1=C\c1cn(-c2ccccc2)nc1-c1ccc([N+](=O)[O-])cc1`, 17.9% (inactive); for `O=C(CSc1nc2ccccc2c(=O)n1-c1ccc(Cl)cc1)Nc1ccc(-c2nc3ccc([N+](=O)[O-])cc3[nH]2)cc1`, 53.7% (inactive).

For another assay, the system named is COLO 205 colon. The description is as above. As to conditions: 10 µM.
`COc1ccc(C2c3sc4ccc(C)cc4c3Oc3nc(N)nc(N)c32)cc1` (stereo not drawn): the growth was 93.7% (inactive).
On the same count and under the same terms, the result for `Cc1cc(N=C2NC(=O)S/C2=C\c2ccc(F)cc2)n[nH]1` reads 19.2% (inactive).
As for `Cn1cc(-c2nnc(N)nc2-c2c[nH]c3ccccc23)c2cc(Br)cnc21`, the growth was 32.4% (inactive).
Take `O=C(CC(=O)Nc1ccc(Oc2ncnc3scc(Nc4n[nH]c(=S)s4)c23)cc1)Nc1ccc(Cl)cc1`: the growth is 88.5% (inactive).
Regarding `O=C1NC2C=CC=CC2/C1=C1/SC(=S)N(C2CC(=O)N(c3ccc(Br)cc3)C2=O)C1=O` (stereo not drawn), the growth was 104% (inactive).
Regarding `CC1(C)CC(=O)C2=C(C1)N(Cc1ccc(C(=O)O)cc1)C1=C(C(=O)CC(C)(C)C1)C2c1ccc(Cl)cc1`, the growth is 121% (inactive).
Still for that read-out and setting: for `Cc1ccc2c(c1)C(=O)/C(=C/c1ccc([N+](=O)[O-])cc1)S2` the value was 103% (inactive); for `O=C(Nc1ccc(OCc2ccc(Cl)cc2)cc1)Nc1ccc(Cl)c(C(F)(F)F)c1`, -80.6% (active).
On the same count and under the same terms, for `Cn1cc(-c2nc(N)nnc2-c2c[nH]c3ccccc23)c2cc(Br)cnc21` the value was -75.9% (active).
The same measure, in the same setting: for `O=C(CSc1nc2ccccc2c(=O)n1-c1ccc(Cl)cc1)Nc1ccc(-c2nc3ccccc3[nH]2)cc1` the value was -12% (active); for `Cc1ccc2c(c1)C(=O)/C(=C/c1c[nH]c3ccccc13)S2`, 67.8% (inactive).
`COc1cccc(O)c1/C=C1\SCc2cc3c(OC)cccc3[o+]c21`: the growth was 140% (inactive).
Same read-out and setting: the result for `COc1cc(C2CC(c3ccc(Oc4ccc(Cl)cc4)cc3)=NN2c2nc(-c3ccc(Cl)cc3)c(C#N)c(N3CCOCC3)n2)cc(OC)c1OC` (stereo not drawn) reads 101% (inactive); that for `O=C(Nc1ccc(OCC(=O)c2ccc(Cl)cc2)cc1)Nc1ccc(Cl)c(C(F)(F)F)c1`, -49.4% (active).
The same measure, in the same setting: the result for `Cc1ccc2sc3c(c2c1)Oc1nc[nH]c(=O)c1C3c1cccc(F)c1` (stereo not drawn) reads 105% (inactive); that for `Cc1cc(N=C2NC(=O)/C(=C/c3cc(C(C)(C)C)c(O)c(C(C)(C)C)c3)S2)n[nH]1`, -9.38% (active).
On to `COc1ccc(C2c3sc4ccc(C)cc4c3Oc3nc[nH]c(=O)c32)cc1` (stereo not drawn), for which the growth was 103% (inactive).
As for `COc1cccc(C(=O)CSc2nc(-c3ccc(OCc4ccccc4)c(OC)c3)c(C#N)c(=O)[nH]2)c1`, the growth is 115% (inactive).
Still for that read-out and setting: the result for `Cc1ccc(COc2ccc(NC(=O)Nc3ccc(Cl)c(C(F)(F)F)c3)cc2)cc1` reads 76.8% (inactive); that for `CC(C)(C)c1cc(/C=C2\S/C(=N/c3ncn[nH]3)NC2=O)cc(C(C)(C)C)c1O`, 12.4% (inactive); that for `Cn1cc(/C=C(/SS/C(=C/c2cn(C)c3cccc(C(=O)O)c23)C(=O)O)C(=O)O)c2c(C(=O)O)cccc21`, 112% (inactive).
Turning to `COc1ccc(C(=O)COc2ccc(NC(=O)Nc3ccccc3)cc2)cc1`, the growth was 107% (inactive).
On the same count and under the same terms, for `CCn1c(SCC(=O)Nc2ccc(-c3nc4ccccc4[nH]3)cc2)nc2ccccc2c1=O` the value was -72.7% (active); for `O=C(Nc1ccc(OCc2ccc(F)cc2)cc1)Nc1ccc(Cl)c(C(F)(F)F)c1`, -79.2% (active).
Still for that read-out and setting: the result for `O=C(CC(=O)Nc1ccc(Oc2ncnc3scc(Nc4n[nH]c(=S)s4)c23)cc1)Nc1ccc(Br)cc1` reads 107% (inactive); that for `COc1ccc(C(=O)COc2ccc(NC(=O)Nc3ccc(Cl)c(C(F)(F)F)c3)cc2)cc1`, 7.1% (active); that for `O=C(Nc1ccc(Oc2ncnc3scc(Nc4n[nH]c(=S)s4)c23)cc1)C1(C(=O)Nc2cccc(C(F)(F)F)c2)CC1`, 101% (inactive).
In the case of `O=C1NC(=S)S/C1=C\c1cn(-c2ccccc2)nc1-c1ccc([N+](=O)[O-])cc1`, the growth was 11.7% (inactive).
As to `O=C(CSc1nc2ccccc2c(=O)n1-c1ccc(Cl)cc1)Nc1ccc(-c2nc3ccc([N+](=O)[O-])cc3[nH]2)cc1`, the growth is 11% (inactive).
